High-throughput results: PubChem, National Center for Advancing Translational Sciences (NCATS)
Shown are actives, neighbours in structure and some others; about 12% of the full set was active somewhere.
Shiga toxin inh: blocks Shiga toxin action in Vero cells; Vero cells, Shiga toxin protein synthesis inhibition reporter; inhibition, % at 38.7 µM; 9.2% of 290,000 active; in the data active = inhibition mostly above about 28%, no sharp cut-off; inactive = mostly below about 43%; also: 0% is about no effect
FMDV antiviral: foot and mouth disease virus antiviral activity | FMDV antiviral cell-based qHTS | 1.2% of 410,000 active | Potency, µM (doses to about 57.9 µM), inactives show at the highest dose activity change, negative = inhibition, usual class: inhibitors | AID 1159524; calls by dose curve; tested in HEK293T cells; also: read-out not given here; potency is read from the fitted curve at half-maximal effect; % is scaled to controls: 0 for no effect and ±100 for the full control effect; nearly all actives have a fitted effect of over 45% in size
CHX counter: counter-screen hit for Shiga toxin inhibitors, cycloheximide; cell reporter, cycloheximide protein synthesis inhibition counterscreen; max response, %; 12% of 300,000 active; AID 2314; in the data active = max response mostly above about 13%, no sharp cut-off; inactive = mostly below about 14%; also: read at 38.3 µM for the half of the compounds with a filed dose; 0% is about no effect
Sm TGR inh: inhibitors of Schistosoma mansoni thioredoxin glutathione reductase. purified TGR, DTNB reduction, TNB absorbance 405 nm. Potency, µM (top dose mostly 114 µM), without a hit: at the highest dose activity change, negative = inhibition, actives largely listed as inhibitors. 3% of 360,000 active; active = well fitted inhibition curve with a large enough effect; inconclusive = small, poorly fitted or top-dose-only effect; inactive = no such curve, though single readings can be large or run the other way; also: potency is read from the fitted curve at half-maximal effect; % is scaled to controls: 0 for no effect and ±100 for the full control effect; nearly all actives have a fitted effect of over 60% in size
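TGR 20 nM + NADPH 100 uM (dispensed conc.), cpd preinc 15 min RT; start with NADPH (500 uM addition) then DTNB (15 mM addition). Kinetic TNB absorbance, 405 nm filter. Four-parameter Hill fit across titration.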
Active calls of the source: *; i = inactive; u = inconclusive; x = no result given; [ ] = another dose, or the depositor's remark.

SMILES	Shiga toxin inh	FMDV antiviral	CHX counter	Sm TGR inh
COc1cccc(NC(=O)c2oc3ccccc3c2NC(=O)c2ccc(C(F)(F)F)cc2)c1	x	3%	x	5%
O=C(NC1CCCCCC1)C1CCN(c2nc3ccccc3o2)CC1	-2	u	0	3%
O=C(CSc1nnc2ccccn12)NNC(=O)c1ccc(F)cc1	-12	-3%	1	2%
CC(Oc1ccc(Cl)cc1Cl)C(=O)Nc1ncccn1 (stereo not drawn)	41	32%	22*	2%
O=C(O)Cc1c(Cl)ccc(Cl)c1Cl	-14	x	-2	x
Clc1ccc(-c2csc(N3CCN(c4ccccc4)CC3)n2)cc1	7	u	-4	8%
CN(C)c1ccc(N=Cc2ccco2)cc1	99*	-17%	55*	32µM*
COc1ccc(CN2CCc3nnc(CCc4ccccc4)n3CC2)c(OC)c1C	x	-10%	x	x
Cc1cc(C)c(NC(=O)CSc2nc(=O)[nH]c3c2CCCC3)c(C)c1	x	-26%	x	6%
O=C(Nc1ccccc1)N1CCCC(CNS(=O)(=O)Cc2ccccc2)C1 (stereo not drawn)	10	9%	13*	-16%
COc1ccc(N(Cc2cccs2)C(=O)c2ccccc2C)cc1	x	u	x	4%
CC(C)(C)C(=O)Nc1sc2c(c1C#N)CCC2	-9	7%	1	-11%
Cc1ccccc1Cn1c(=O)n(CCCC(=O)NCc2ccco2)c(=O)c2ccccc21	14	u	14*	-22%
COC(=O)N1CCC2(CC1)CN(C(=O)Nc1ccc(OC)cc1)C2	x	0%	x	x
COc1ccc(Cl)cc1NC(=O)Cn1cnc2c1c(=O)n(C)c(=O)n2C	x	-28%	x	9%
Brc1ccccc1OCCCCn1cnc2ccccc21	42*	-25%	26*	9%
CCc1sc(C(C2C(=O)CC(C)(C)CC2=O)C2C(=O)CC(C)(C)CC2=O)cc1[N+](=O)[O-]	-10	7.9µM*	1	4µM*
NC(=O)c1sc2nc3c(cc2c1N)CCCCCC3	52*	29%	31*	-9%
COc1cc(C(=O)N/N=C(\c2ccccc2)c2ccccn2)cc(OC)c1OC	-13	40µM*	-8	-1%
Clc1cc(Cl)cc(C2=N[C@@H](Cc3ccccc3)CO2)c1	i	x	6	x
CC(=O)c1ccc(Nc2cc(C)nc3nc(Cc4ccc(Cl)cc4)nn23)cc1	x	u	x	-1%
Cc1c(C(=O)N(C)C)sc2c1c(=O)n(-c1ccc(Cl)cc1)c(=O)n2CC(=O)C(C)(C)C	x	-10%	x	-9%
Cc1ccc(Nc2c(-c3ccc(N4CCOCC4)cc3)nc3cnccn23)cc1	44	25%	7.8*	-2%
COCCC(=O)N1CCc2ccc(NC(=O)c3ccc(C(F)(F)F)cc3)cc2C1	26*	u	14	-5%
CN(C)C(=O)c1ccc(NC(=O)Cn2nnnc2-c2ccccc2F)cc1	x	-1%	x	5%
SMILES	Shiga toxin inh	FMDV antiviral	CHX counter	Sm TGR inh
O=C(NCC1Cc2cccc(-c3cnccn3)c2O1)c1ccc(F)c(Cl)c1 (stereo not drawn)	x	-6%	x	x
Cc1ccccc1Cn1ccc(-c2ccc3c(c2)OCO3)n1	74*	12%	60*	12%
CCC(C(=O)Nc1cc(-c2cn3cccnc3n2)ccc1C)c1ccccc1 (stereo not drawn)	x	-8%	x	3%
N#C/C(=C/c1ccc(N2CCOCC2)o1)c1ccc(Br)cc1	109*	0%	77*	2µM*
CC(=O)COc1ccc2c(C)c(-c3ccccc3)c(=O)oc2c1	58*	-17%	45*	2%
CC(=O)Nc1c(C)nn(-c2ccccc2)c1N1CCC(C(=O)NCc2ccc(Cl)cc2)CC1	x	-17%	x	20%
O=C(COc1ccc2ccc(=O)oc2c1)Nc1nccs1	68*	41%	64*	5%
Cc1cc(C)c(C(=O)CN2C(=O)NC3(CCCCC3)C2=O)cc1C	34*	-2%	21*	-9%
Cc1cc(C)cc(-n2ccnc2SCC(=O)Nc2ccc3c(c2)OCO3)c1	x	u	x	2%
Cc1ccc(NC(=O)CCCn2c(=O)c3cccn3c3cccnc32)c(Cl)c1	x	-8%	x	5%
O=C1c2ccccc2-c2onc3c(N4CCN(CCO)CC4)cc(N4CCN(C(=O)c5ccco5)CC4)c1c23	-13	0%	-5	3.5µM*
COc1cc(/C=N/N=C2/C(=O)Nc3ccccc32)ccc1O	0	-25%	23*	-13%
CC(=O)Nc1sc(NC(=O)c2ccc(Cl)cc2)nc1-c1cccs1	-14	7%	-3	4%
O=C(CCNS(=O)(=O)c1cccc2nonc12)NC1CCCCC1	-4	3%	0	-10%
CC(=O)[O][Hg][c]1ccccc1	x	4.5µM*	x	x
CC(=O)c1c(C)oc2ccc(N(C(=O)Oc3ccccc3)S(=O)(=O)c3ccc(Br)cc3)cc12	x	6%	x	-1%
O=[N+]([O-])c1cc(-c2nnc(Nc3ccc(O)cc3)c3ccccc23)ccc1N1CCOCC1	-13	20µM*	-6	-9%
COc1ccc(S(=O)(=O)Nc2cccc(-c3ccc(N4CCCC4)nn3)c2)cc1OC	x	16%	x	6%
COc1cccc2cc(C(=O)N3CCN(C(=O)c4ccco4)CC3)c(=O)oc12	-10	-8%	-1	0%
CCCCOc1ccc(/C=C/C(=O)OCC(=O)N2CC(=O)Nc3ccccc32)cc1OCC	5	13µM*	10	2%
CC(C)(C)c1cc(NCCCn2ccnc2)n2ncc(-c3ccc(Cl)cc3)c2n1	87*	6%	58*	-5%
Cc1ccc(Nc2nc(=O)c3cccnc3s2)c(Br)c1	32	19%	19*	7%
c1ccc(-c2nnc(SCCC3OCCCO3)o2)cc1	104*	31%	43*	-24%
Cc1cccc(N2CCN(C(=O)CS(=O)(=O)c3cccc4nsnc34)CC2C)c1 (stereo not drawn)	x	2%	x	-10%
CCSc1ncc(Cl)c(C(=O)Nc2ccc(S(=O)(=O)N3CCC(C)CC3)cc2)n1	x	u	x	3%
SMILES	Shiga toxin inh	FMDV antiviral	CHX counter	Sm TGR inh
O=C(O)C1C2C=CC(C2)C1C(=O)Nc1cccc(F)c1 (stereo not drawn)	-3	-21%	4	-1%
COc1ccc(Cn2c(-c3ccc(OC)c(O)c3)nc3ccccc32)cc1O	75*	16%	27*	7%[57.1 µM]
CCC(=O)c1ccc(OCC(=O)O)cc1	35	-29%	-3	-2%
COc1cc(OC)c2c(c1O)OC(c1ccccc1)CC2=O (stereo not drawn)	-9	-12%	-3	50µM*
O=S(=O)(c1cccc(-c2nc3ccccc3s2)c1)N1CCOCC1	2	26%	14	2%
Cn1c(CCCNC(=O)c2ccccc2)nc2ccccc21	4	-17%	-1	9%
Cc1ccc(C)n1-c1ccc(C(=O)N2CCOCC2)cc1	-1	-23%	1	8.9µM*
Nc1cc(OC(=O)c2ccco2)nn1S(=O)(=O)c1ccc(F)cc1	-17	2%	-3	32µM*
CC(=O)c1ccc(OC(=O)Cc2cccc3ccccc23)cc1	-9	-2%	-3	10%
O=C(c1cc(C(F)(F)F)cc(C(F)(F)F)c1)N1CCC2(CCCN(c3ccccc3)C2)CC1	x	-4%	x	x
CN1[C@@H]2CC[C@H]1CC(OC(=O)[C@@H](CO)c1ccccc1)C2 (stereo partly drawn)	5	x	-11	x
